Screening data as filed in PubChem BioAssay.
TLR4 MyD88 comp: TLR4-MyD88 interaction inhibition in cells; O00206+Q99836; HeLa CL3-4 TLR4/MyD88 BLA complementation, FRET ratio; inhibition, % at 8.4 µM; 200,000 tested, 0.18% active; AID 861; in the data active = inhibition above about 25%;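 note: 0% = vehicle and 100% = reference inhibitor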
TLR9-MyD88 block: blocks human TLR9 binding to MyD88; Q9NR96+Q99836; CHO BLA complementation TLR9-MyD88, CCF4 FRET ratio; 340,000 tested, 0.21% active; inhibition, % at 4.98 µM;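 active = inhibition above the mean over all tested compounds plus 3 SD, cut at about 21% in these data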;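 note: 0% = DMSO only wells and 100% = clavulanate BLA inhibitor control wells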
CRFBP-R2 block: antagonists of CRF-binding protein/CRF-R2 receptor complex | 350,000 tested, 0.59% active | HEK293 CRF-R2/CRF-BP, CRF-induced calcium fluorescence | inhibition, % at 11.8 µM;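 active = inhibition of the ligand-induced calcium signal above about 50% at the single tested concentration, limit read from the data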
HTR2A ag: agonists of mouse serotonin 5-HT2A receptor (HTR2A). 360,000 tested, 0.66% active. CHO-K1 mHTR2A beta-arrestin complementation, luminescence; percent of 30 µM serotonin response. P35363. AID 624169. activation, % at 7.6 µM;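 active = activation above a run cutoff, the mean activation of all tested compounds plus 3 SD, cut at about 14% in these data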;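 note: 0% = plate median of compound wells and 100% = 30 µM serotonin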
NOD2-RIPK2 inh: blocks binding of human NOD2 to RIPK2; CHO BLA complementation NOD2-RIPK2, CCF4 ratio; inhibition, % at 4.98 µM; 360,000 tested, 0.38% active; in the data active = inhibition above about 21%;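 note: 0% = vehicle only and 100% = reference blocker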
Target sequence (O43353 whole entry, looked up): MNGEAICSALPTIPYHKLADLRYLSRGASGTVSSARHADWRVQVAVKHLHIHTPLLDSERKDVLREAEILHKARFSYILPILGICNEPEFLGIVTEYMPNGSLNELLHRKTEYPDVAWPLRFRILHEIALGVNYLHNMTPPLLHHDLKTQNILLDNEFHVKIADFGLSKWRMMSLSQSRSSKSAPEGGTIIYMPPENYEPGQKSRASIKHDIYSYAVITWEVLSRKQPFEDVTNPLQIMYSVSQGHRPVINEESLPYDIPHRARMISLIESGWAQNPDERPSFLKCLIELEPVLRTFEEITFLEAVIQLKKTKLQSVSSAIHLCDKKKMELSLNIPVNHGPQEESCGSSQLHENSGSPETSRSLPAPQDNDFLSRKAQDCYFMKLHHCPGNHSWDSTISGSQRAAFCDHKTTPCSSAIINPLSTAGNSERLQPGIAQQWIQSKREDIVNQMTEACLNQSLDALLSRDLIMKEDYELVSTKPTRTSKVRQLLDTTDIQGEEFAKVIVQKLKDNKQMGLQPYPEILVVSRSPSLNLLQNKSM
ABHD5-PLIN5 inh: inhibitors of human ABHD5-perilipin-5 interaction; 360,000 tested, 0.78% active; Q00G26+Q8WTS1; Split G. princeps luciferase complementation, luminescence, 4 h; inhibition, % at 4 µM;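 active = inhibition above the mean inhibition across every tested compound plus 3 SD, cut at about 22% in these data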;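 note: 0% = DMSO only wells and the 100% control is not disclosed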
ABHD5-PLIN5 conf: ABHD5-PLIN5 interaction inhibition, confirmed; 2,200 tested, 67% active; inhibition, % at 4 µM; AID 651612; shares compounds with ABHD5-PLIN5 inh; biochemical ABHD5-PLIN5 interaction, luminescence; in the data active = inhibition above about 23%;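 note: 0% = DMSO vehicle wells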
HNF4 split-luc: HNF4 split-luciferase signal hit, counter-screen | shares compounds with ABHD5-PLIN5 inh | HNF4 dimerization, luminescence, biochemical | inhibition, % at 4 µM | 2,200 tested, 77% active;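 active = mean inhibition across replicate wells exceeding the computed hit threshold, cut at about 13% in these data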;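 note: light from luciferase halves that rejoin when HNF4 fusion proteins dimerize; 0% = DMSO only wells and the 100% control is not given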
* = called active by the depositor. This is a sample that favours compounds with a hit; in the whole collection about 2.4% have one here.

COc1cc(OC)c(C(=O)C=Cc2ccc(OC)c(OC)c2)c(OC)c1 was read as TLR9-MyD88 block -1.0, CRFBP-R2 block 14.9, HTR2A ag 0.7, NOD2-RIPK2 inh -35.5 and ABHD5-PLIN5 inh 19.6.
O=C(c1nn2c(C(F)(F)F)cc(-c3ccco3)nc2c1Br)N1CCCc2ccccc21 was read as TLR4 MyD88 comp 3.0, TLR9-MyD88 block 7.7, CRFBP-R2 block 3.5, HTR2A ag -2.1, NOD2-RIPK2 inh 1.3 and ABHD5-PLIN5 inh 6.9.
`COc1ccc(NC(=O)c2cc(-c3ccc(C)o3)nc3ccccc23)c(OC)c1` gave CRFBP-R2 block 9.1, HTR2A ag -1.3, NOD2-RIPK2 inh -1.9 and ABHD5-PLIN5 inh 4.7.
`Cc1cc(NC(=O)Nc2ccc(F)cc2F)n(C)n1` gave TLR4 MyD88 comp -6.8, TLR9-MyD88 block -2.5, CRFBP-R2 block -9.6, HTR2A ag 2.9, NOD2-RIPK2 inh -3.6, ABHD5-PLIN5 inh 43.5*, ABHD5-PLIN5 conf -3.6 and HNF4 split-luc 4.0.
Screening Cc1cc(OCC(=O)OCC(=O)N(Cc2ccccc2)C(C)(C)C)ccc1Cl returned TLR9-MyD88 block 1.0, CRFBP-R2 block 0.2, HTR2A ag 0.6, NOD2-RIPK2 inh 4.4 and ABHD5-PLIN5 inh 1.1.
Screening Cc1ccc(C2C3=C(CCCC3=O)N=C3c4ccccc4C(=O)C32)cc1 (stereo not drawn) returned TLR4 MyD88 comp -15.5, TLR9-MyD88 block 1.2, CRFBP-R2 block 20.2, HTR2A ag -2.1, NOD2-RIPK2 inh -5.6, ABHD5-PLIN5 inh 33.5*, ABHD5-PLIN5 conf 51.0* and HNF4 split-luc 54.7*.
CCOc1ccc(NC(=O)CN(C)C(=O)C2CC(=O)N(Cc3ccco3)C2)cc1OCC (stereo not drawn) was read as TLR9-MyD88 block 1.4, CRFBP-R2 block -1.7, HTR2A ag 8.1, NOD2-RIPK2 inh -7.2, ABHD5-PLIN5 inh 23.3*, ABHD5-PLIN5 conf 28.6* and HNF4 split-luc 23.7*.
`O=C(N/N=C/C(Br)=C/c1ccccc1)C(O)c1ccccc1` (stereo not drawn) gave TLR9-MyD88 block 7.7, CRFBP-R2 block -10.5, HTR2A ag -2.9, NOD2-RIPK2 inh 6.0, ABHD5-PLIN5 inh 25.5*, ABHD5-PLIN5 conf 3.0 and HNF4 split-luc 33.6*.
`CCOc1ccc(NCc2nc3ccccc3n2CCOc2ccccc2)cc1` gave TLR4 MyD88 comp -2.8, TLR9-MyD88 block 1.7, CRFBP-R2 block 11.5, HTR2A ag -7.4, NOD2-RIPK2 inh -5.6, ABHD5-PLIN5 inh 25.3*, ABHD5-PLIN5 conf 7.7 and HNF4 split-luc 11.0.
Screening C#CCN(C[C@@H]1[C@@H](OC(=O)Nc2cccs2)[C@@H](OC(=O)Nc2cccs2)Cn2c(=O)ccc(=O)n21)S(=O)(=O)c1ccc(C)cc1 returned TLR9-MyD88 block -12.5, CRFBP-R2 block 5.9, HTR2A ag 7.1, NOD2-RIPK2 inh -8.7, ABHD5-PLIN5 inh 61.2*, ABHD5-PLIN5 conf 86.9* and HNF4 split-luc 50.4*.
For Cc1ccc2cccnc2c1NC(=S)NC(=O)c1ccccc1 the results were TLR4 MyD88 comp -6.3, TLR9-MyD88 block -1.5, CRFBP-R2 block -4.3, HTR2A ag 4.5, NOD2-RIPK2 inh -0.3, ABHD5-PLIN5 inh 35.5*, ABHD5-PLIN5 conf 14.5 and HNF4 split-luc 31.6*.
`COc1cccc(CN2CCC(C)(Oc3cccc(Cl)c3)C2)c1OC` (stereo not drawn) gave HTR2A ag -3.3, NOD2-RIPK2 inh 16.3 and ABHD5-PLIN5 inh 2.6.
For Cc1ccc(NC(=O)C(C)Sc2nnc3n2CCCCC3)cc1S(=O)(=O)N1CCOCC1 (stereo not drawn) the results were TLR9-MyD88 block 3.3, CRFBP-R2 block -3.2, HTR2A ag 4.4, NOD2-RIPK2 inh -3.6 and ABHD5-PLIN5 inh -4.1.
Screening Cc1nc2nc(C)n(CCN3CCOCC3)c(=O)c2c(-c2cccc([N+](=O)[O-])c2)c1C(=O)CCCCCCCCCCN1CCC(c2ccccc2)(c2ccccc2)CC1 returned TLR9-MyD88 block -2.6, CRFBP-R2 block 2.1, HTR2A ag -7.4, NOD2-RIPK2 inh 12.7, ABHD5-PLIN5 inh 41.6*, ABHD5-PLIN5 conf 13.2 and HNF4 split-luc -1.5.
CCCNC(=O)C1(C)CCCN(Cc2cc(-c3ccccc3)nn2C)C1 (stereo not drawn) was read as HTR2A ag -5.4, NOD2-RIPK2 inh 4.5 and ABHD5-PLIN5 inh -14.4.
